Assay [1] is described as follows: NCI Yeast Anticancer Drug Screen. Data for the rad50 strain (AID 155).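 Further: 0% = growth of vehicle-only cultures of the same strain.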 Particulars: S. cerevisiae rad50 strain growth inhibition, stronger effect = higher value. A digest of the protocol: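 DNA repair mutant yeast, compound exposure, growth read-out; inhibition is taken relative to vehicle.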
Assay [2] in a line: NCI Yeast Anticancer Drug Screen. Data for the mec2-1 strain (AID 157). The following applies: S. cerevisiae mec2-1 strain, stronger effect = higher value. A digest of the protocol: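 Strain: mec2-1 (DNA repair/cell cycle alteration). Compound exposure, then growth measured; inhibition expressed relative to vehicle.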
The nature of assay [3]: NCI Yeast Anticancer Drug Screen. Data for the sgs1 mgt1 strain (AID 161).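 Further: 0% = growth of cultures given vehicle only.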 Particulars: S. cerevisiae sgs1 mgt1 strain, stronger effect = higher value. In short, it runs like this: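 Test agents were incubated with a DNA-repair-mutant yeast strain. Growth was then read and compared against vehicle-treated controls.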
The nature of assay [4]: NCI Yeast Anticancer Drug Screen. Data for the cln2 rad14 strain (AID 165).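 Further: 0% = growth equal to vehicle treated cultures.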 The following applies: S. cerevisiae cln2 rad14 strain, stronger effect = higher value. A digest of the protocol:
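Compounds are applied to the cln2 rad14 yeast strain, and growth is then compared with that of vehicle-treated cultures to give inhibition.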

Assay [5] can be described thus: NCI Yeast Anticancer Drug Screen. Data for the bub3 strain (AID 167). The following applies: S. cerevisiae bub3 mutant strain, stronger effect = higher value. A digest of the protocol: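 In this screen, a yeast mutant lacking normal mitotic checkpoint function is challenged with compound. Relative growth versus vehicle gives the inhibition value.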
The nature of assay [6]: NCI Yeast Anticancer Drug Screen. Data for the mlh1 rad18 strain (AID 175). Particulars: S. cerevisiae mlh1 rad18 strain growth inhibition, stronger effect = higher value. A digest of the protocol: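 Read-out is yeast growth inhibition, calculated against vehicle-only controls. The compound was applied to a strain engineered with DNA damage repair alterations.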
The mark [7] stands for this setting: at 5.0 µM (retest, dose inferred, filed as 0.5).
Where [8] appears, read: at 50.0 µM (retest, dose inferred, filed as 5.0).

Drawing on PubChem BioAssay (NCI), this text covers growth inhibition for 10 compounds.

The panel holds about 79,000 compounds, 15% with a hit somewhere; the sample as a whole holds those more often. Values without a mark were called inactive. Calls of active or inactive are those of the source. No stated cut-off is given here; in the data, active means growth inhibition above about 70%; inactive means the rest.

For `NNc1ccc(Cl)cc1Cl`, the growth inhibition in assay [1] (setting [7]) was 79% (active); in assay [1] (setting [8]), 97% (active); in assay [1] (at 50.0 µM), 98.4% (active); in assay [2] (setting [7]), 54%; in assay [2] (setting [8]), 99% (active); in assay [2] (at 50.0 µM) it was 99.4% (active). For the same compound, the growth inhibition is 66% in assay [3] (setting [7]); 98% (active) in assay [3] (setting [8]); 50.6% in assay [3] (at 50.0 µM); 75% (active) in assay [4] (setting [7]); 99% (active) in assay [4] (setting [8]); 58.6% in assay [4] (at 50.0 µM). Also, the growth inhibition in assay [5] (setting [7]) was 85% (active); in assay [5] (setting [8]), 98% (active); in assay [5] (at 50.0 µM), 98.8% (active); in assay [6] (setting [7]) it was 77% (active); in assay [6] (setting [8]), 98% (active); in assay [6] (at 50.0 µM), 48.1%.
For the compound `CN(Cc1ccccc1)c1ccc(SC#N)cc1`, the growth inhibition in assay [1] (setting [7]) is -2%; in assay [1] (setting [8]) it was 82% (active); in assay [1] (at 50.0 µM), 81% (active); in assay [2] (setting [7]) it was -4%; in assay [2] (setting [8]), 61%; in assay [2] (at 50.0 µM) it was 87.5% (active). Also, the growth inhibition in assay [3] (setting [7]) is -5%; in assay [3] (setting [8]), 90% (active); in assay [3] (at 50.0 µM), 79.5% (active); in assay [4] (setting [7]), -5%; in assay [4] (setting [8]), -4%; in assay [4] (at 50.0 µM) it was 24.6%. The growth inhibition in assay [5] (setting [7]) was 6%; in assay [5] (setting [8]) it was 80% (active); in assay [5] (at 50.0 µM) it was 92.7% (active); in assay [6] (setting [7]), 3%; in assay [6] (setting [8]), 85% (active); in assay [6] (at 50.0 µM) it was 89% (active).
On to `CN1CSC(=S)N(Cc2ccccc2)C1`, for which the growth inhibition is 20% in assay [1] (setting [7]); 78% (active) in assay [1] (setting [8]); 73.6% (active) in assay [1] (at 50.0 µM); -5% in assay [2] (setting [7]); 76% (active) in assay [2] (setting [8]); 87.8% (active) in assay [2] (at 50.0 µM). Moreover, the growth inhibition in assay [3] (setting [7]) is 15%; in assay [3] (setting [8]), 67%; in assay [3] (at 50.0 µM), 86.6% (active); in assay [4] (setting [7]) it was 19%; in assay [4] (setting [8]), 41%; in assay [4] (at 50.0 µM), 21.2%. Besides, the growth inhibition is 25% in assay [5] (setting [7]); 90% (active) in assay [5] (setting [8]); 88.3% (active) in assay [5] (at 50.0 µM); -2% in assay [6] (setting [7]); 89% (active) in assay [6] (setting [8]); 75.3% (active) in assay [6] (at 50.0 µM).
For `CCOC(=O)c1c(C)[nH]c2ccc(O)cc12`, the growth inhibition is 6% in assay [1] (setting [7]); 15% in assay [1] (setting [8]); 98.3% (active) in assay [1] (at 50.0 µM); 1% in assay [2] (setting [7]); -3% in assay [2] (setting [8]); 96% (active) in assay [2] (at 50.0 µM). Further, the growth inhibition is -13% in assay [3] (setting [7]); 20% in assay [3] (setting [8]); 97% (active) in assay [3] (at 50.0 µM); -12% in assay [4] (setting [7]); -10% in assay [4] (setting [8]); 94.3% (active) in assay [4] (at 50.0 µM). Further, the growth inhibition is -24% in assay [5] (setting [7]); 5% in assay [5] (setting [8]); 97.3% (active) in assay [5] (at 50.0 µM); -6% in assay [6] (setting [7]); 50% in assay [6] (setting [8]); 96.9% (active) in assay [6] (at 50.0 µM).
On to `CCCCCCCCCCCCCCCc1ccc(C(=O)C[n+]2ccccc2)cc1`, for which the growth inhibition in assay [1] (setting [7]) was 29%; in assay [1] (setting [8]), 96% (active); in assay [1] (at 50.0 µM), 85.8% (active); in assay [2] (setting [7]), 23%; in assay [2] (setting [8]), 98% (active); in assay [2] (at 50.0 µM), 89.7% (active). Besides, the growth inhibition in assay [3] (setting [7]) is 44%; in assay [3] (setting [8]) it was 98% (active); in assay [3] (at 50.0 µM), 87.7% (active); in assay [4] (setting [7]) it was 22%; in assay [4] (setting [8]) it was 81% (active); in assay [4] (at 50.0 µM), 54%. The growth inhibition in assay [5] (setting [7]) was 28%; in assay [5] (setting [8]) it was 98% (active); in assay [5] (at 50.0 µM), 85.2% (active); in assay [6] (setting [7]), 32%; in assay [6] (setting [8]), 97% (active); in assay [6] (at 50.0 µM), 83% (active).
Turning to `O=[N+]([O-])C=C(c1ccccc1)c1ccccc1`, the growth inhibition in assay [1] (setting [7]) was -23%; in assay [1] (setting [8]), 93% (active); in assay [1] (at 50.0 µM) it was 96.8% (active); in assay [2] (setting [7]) it was -12%; in assay [2] (setting [8]), 89% (active); in assay [2] (at 50.0 µM), 87.8% (active). The growth inhibition in assay [3] (setting [7]) is 7%; in assay [3] (setting [8]), 86% (active); in assay [3] (at 50.0 µM) it was 77.8% (active); in assay [4] (setting [7]), -20%; in assay [4] (setting [8]) it was 63%; in assay [4] (at 50.0 µM), 76.8% (active). In addition, the growth inhibition in assay [5] (setting [7]) is -1%; in assay [5] (setting [8]), 90% (active); in assay [5] (at 50.0 µM), 88% (active); in assay [6] (setting [7]), -12%; in assay [6] (setting [8]) it was 94% (active); in assay [6] (at 50.0 µM), 93.2% (active).
With `CSc1nc(C)c(C(=O)CCN2CCN(c3ccccn3)CC2)s1`, the growth inhibition in assay [1] (setting [7]) was -3%; in assay [1] (setting [8]), 99% (active); in assay [1] (at 50.0 µM) it was 86.8% (active); in assay [2] (setting [7]) it was -3%; in assay [2] (setting [8]), 100% (active); in assay [2] (at 50.0 µM), 78% (active). Besides, the growth inhibition in assay [3] (setting [7]) is -23%; in assay [3] (setting [8]), 99% (active); in assay [3] (at 50.0 µM), 66.2%; in assay [4] (setting [7]), -2%; in assay [4] (setting [8]) it was 99% (active); in assay [4] (at 50.0 µM), 43.4%. The growth inhibition in assay [5] (setting [7]) is -1%; in assay [5] (setting [8]), 100% (active); in assay [5] (at 50.0 µM), 79.5% (active); in assay [6] (setting [7]) it was -3%; in assay [6] (setting [8]), 99% (active); in assay [6] (at 50.0 µM) it was 58.6%.
`O=C1CSC(=S)N1Cc1cccnc1`: the growth inhibition is 1% in assay [1] (setting [7]); 19% in assay [1] (setting [8]); 45.4% in assay [1] (at 50.0 µM); 4% in assay [2] (setting [7]); 47% in assay [2] (setting [8]); 34% in assay [2] (at 50.0 µM). Moreover, the growth inhibition in assay [3] (setting [7]) is 6%; in assay [3] (setting [8]) it was 24%; in assay [3] (at 50.0 µM), 42.9%; in assay [4] (setting [7]) it was 32%; in assay [4] (setting [8]) it was 33%; in assay [4] (at 50.0 µM) it was 1.95%. In addition, the growth inhibition in assay [5] (setting [7]) is -22%; in assay [5] (setting [8]) it was 48%; in assay [5] (at 50.0 µM), 61.8%; in assay [6] (setting [7]), -4%; in assay [6] (setting [8]), 72% (active); in assay [6] (at 50.0 µM) it was 54.9%.
In the case of `Clc1ccccc1C(c1ccccc1)(c1ccccc1)n1ccnc1`, the growth inhibition in assay [1] (setting [7]) is 44%; in assay [1] (setting [8]), 99% (active); in assay [1] (at 50.0 µM), 99.3% (active); in assay [2] (setting [7]), 20%; in assay [2] (setting [8]) it was 99% (active); in assay [2] (at 50.0 µM) it was 99.8% (active). In addition, the growth inhibition in assay [3] (setting [7]) was 53%; in assay [3] (setting [8]), 99% (active); in assay [3] (at 50.0 µM) it was 99.6% (active); in assay [4] (setting [7]) it was 18%; in assay [4] (setting [8]), 99% (active); in assay [4] (at 50.0 µM), 99.2% (active). Besides, the growth inhibition in assay [5] (setting [7]) was 34%; in assay [5] (setting [8]), 99% (active); in assay [5] (at 50.0 µM), 99.6% (active); in assay [6] (setting [7]), 30%; in assay [6] (setting [8]), 99% (active); in assay [6] (at 50.0 µM), 99.7% (active).
Regarding `O=C(/C=C/c1ccccc1)CCC1C(=O)c2ccccc2C1=O`, the growth inhibition was 24% in assay [1] (setting [7]); 40% in assay [1] (setting [8]); 3.25% in assay [1] (at 50.0 µM); 10% in assay [2] (setting [7]); 33% in assay [2] (setting [8]); -9% in assay [2] (at 50.0 µM). Besides, the growth inhibition in assay [3] (setting [7]) was 14%; in assay [3] (setting [8]), 42%; in assay [3] (at 50.0 µM), 1.05%; in assay [4] (setting [7]), 10%; in assay [4] (setting [8]), 20%; in assay [4] (at 50.0 µM) it was 17.8%. Besides, the growth inhibition is 12% in assay [5] (setting [7]); 51% in assay [5] (setting [8]); -12.6% in assay [5] (at 50.0 µM); 22% in assay [6] (setting [7]); 50% in assay [6] (setting [8]); 4.6% in assay [6] (at 50.0 µM).
